Measured values from PubChem BioAssay.

Experiments:
[1] = tested on: Human papillomavirus type 1a protein E7 (residues 44-93); assay: HPV1a E7 fragment binders on microarrays, primary screen, biochemical, small-molecule microarray, residues 44-93, 635 nm fluorescence (AID 1108); settings: small-molecule microarray binding, fluorescence 635 nm; higher = more signal;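 further: E7 fragment applied at 1 µg/mL in TBST for 1 h at 4 C; score combines spot fluorescence with its signal to noise ratio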
[2] = modulators of HCV replicon luciferase signal, primary screen, HCV replication inhibitor project, Huh7 cells, luciferase reporter (AID 1109); settings: 48 h, higher = more signal;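 further: huh7 hepatoma cells harbouring a luciferase neomycin HCV replicon reporter; luciferase luminescence as measure of HCV replicon replication; test concentration not given here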
[3] = molecular target: Left-right determination factor 2 (Homo sapiens) (UniProt O00292); assay: LEFTY2 binders on small-molecule microarrays, primary screen, biochemical, small-molecule microarray, 635 nm fluorescence scan (AID 1110); settings: LEFTY2 binding, higher = more signal
Chain of Left-right determination factor 2 (Homo sapiens) (O00292 whole entry, looked up): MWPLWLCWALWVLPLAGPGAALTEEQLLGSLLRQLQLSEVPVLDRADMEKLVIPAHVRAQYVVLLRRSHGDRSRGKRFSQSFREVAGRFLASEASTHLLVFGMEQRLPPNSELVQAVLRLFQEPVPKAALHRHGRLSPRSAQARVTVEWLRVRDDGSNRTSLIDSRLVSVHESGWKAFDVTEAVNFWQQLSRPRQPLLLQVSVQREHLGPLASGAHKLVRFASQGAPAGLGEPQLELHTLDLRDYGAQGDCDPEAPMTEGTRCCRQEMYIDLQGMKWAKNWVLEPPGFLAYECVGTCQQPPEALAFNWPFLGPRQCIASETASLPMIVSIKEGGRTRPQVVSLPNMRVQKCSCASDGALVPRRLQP

[4] = molecular target: Calmodulin-1 (Homo sapiens) (UniProt P0DP23); assay: CALM1 binders on microarrays, EGTA buffer, profiling panel, biochemical, small-molecule microarray, Cy5-labelled CALM1 (AID 1111); settings: Cy5-CALM1 binding fluorescence, higher = more signal;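 further: labelled calmodulin applied in Tris saline Tween buffer holding calcium plus EGTA and DTT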
[5] = molecular target: Calmodulin-1 (Homo sapiens) (UniProt P0DP23); assay: calcium-bound CALM1 binders on microarrays, profiling panel, artefact control for SMM control-protein annotation, biochemical, small-molecule microarray, Cy5-labelled CALM1, plus calcium (AID 1112); settings: Cy5-CALM1 binding fluorescence, higher = more signal;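 further: score merges spot fluorescence with signal to noise from triplicate slides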
[6] = small-molecule microarray binders of probe aWnt5a, primary screen, biochemical, biotinylated probe, 635/667 nm fluorescence (AID 1113); settings: higher = more signal;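 further: score merges 667 nm fluorescence intensity with signal-to-noise per printed feature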
[7] = small-molecule microarray binders of probe aShh, primary screen, biochemical, biotinylated probe, 635/667 nm fluorescence (AID 1114); settings: higher = more signal;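 further: probe is biotin-labelled aShh protein from a stem cell growth factor screen; measures binding of labelled protein to compounds printed on the slide; score merges feature fluorescence at 667 nm with signal-to-noise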
[8] = small-molecule microarray binders of probe aNog, primary screen, biochemical, biotinylated probe, 635/667 nm fluorescence (AID 1115); settings: higher = more signal;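 further: probe is biotinylated aNog protein used at 0.15 µg/mL for 1 h at 4 C; z-score combines 667 nm fluorescence of each spot with its signal to noise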
[9] = molecular target: Torsin-1A-interacting protein 1 (Homo sapiens) (UniProt Q5JTV8); assay: LAP1 binders from COS7 cell lysate, primary screen, small-molecule microarray, 635/667 nm fluorescence (AID 1116); settings: COS7-hLAP1 lysate binding, 635 nm fluorescence, higher = more signal
Chain of Torsin-1A-interacting protein 1 (Homo sapiens) (Q5JTV8 whole entry, looked up): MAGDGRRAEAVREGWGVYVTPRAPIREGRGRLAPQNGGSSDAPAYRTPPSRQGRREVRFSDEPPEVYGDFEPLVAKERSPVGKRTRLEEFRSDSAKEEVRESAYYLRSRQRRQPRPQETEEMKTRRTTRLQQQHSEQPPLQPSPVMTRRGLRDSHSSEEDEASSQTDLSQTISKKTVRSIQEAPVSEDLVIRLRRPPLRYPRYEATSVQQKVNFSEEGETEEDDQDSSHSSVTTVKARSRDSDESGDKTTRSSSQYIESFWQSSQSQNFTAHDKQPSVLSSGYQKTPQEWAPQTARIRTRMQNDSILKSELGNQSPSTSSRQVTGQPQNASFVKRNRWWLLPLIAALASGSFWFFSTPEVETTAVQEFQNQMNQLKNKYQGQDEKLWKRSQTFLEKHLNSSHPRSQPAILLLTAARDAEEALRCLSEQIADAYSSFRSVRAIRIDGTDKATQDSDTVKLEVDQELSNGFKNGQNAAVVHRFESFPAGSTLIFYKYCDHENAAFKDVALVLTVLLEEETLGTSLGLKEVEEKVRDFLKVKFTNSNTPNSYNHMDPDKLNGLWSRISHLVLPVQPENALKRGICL

[10] = molecular target: Alpha-bungarotoxin (Bungarus multicinctus) (UniProt P60615); assay: alpha-bungarotoxin binders on microarray, profiling panel, artefact control for SMM control protein annotation, biochemical, small-molecule microarray, Alexa647 label, 635/667 nm fluorescence (AID 1117); settings: alpha-BTX-A647 binding fluorescence, higher = more signal
Chain of Alpha-bungarotoxin (Bungarus multicinctus) (P60615 whole entry, looked up): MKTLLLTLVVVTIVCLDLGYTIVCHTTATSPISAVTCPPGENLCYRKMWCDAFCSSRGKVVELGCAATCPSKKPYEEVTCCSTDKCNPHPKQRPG

SMILES	composite z-score [1]	z-score [2]	composite z-score [3]	composite z-score [4]	composite z-score [5]	composite z-score [6]	composite z-score [7]	composite z-score [8]	composite z-score [9]	composite z-score [10]
COc1ccc([Si](C)(C)[C@H]2[C@H](CCn3cc(CCO)nn3)O[C@@]3(C(=O)N(Cc4ccc(N5C(=O)c6cccc7cccc5c67)cc4)c4ccccc43)[C@@H]2C)cc1	1.4	-5.13	0.691	0.778	0.487	-0.117	0.0121	0.298	0.537	1.08
C=CCNC(=O)[C@@H]1[C@H]2C(=O)O[C@H](c3ccccc3)[C@H](c3ccccc3)N2[C@H](c2ccc(OCCO)cc2)[C@@]12C(=O)N(C(=O)OCCOC)c1ccc(C#CC3=CCCCC3)cc12	1.34	-1.68	0.509	1.66	0.283	-0.0051	0.13	-0.375	0.642	0.84
C=C(COC)/C(=C/C[C@@H](OC(=O)c1ccncc1)c1cccc(OCCO)c1)c1cnc2ccccc2c1	0.429	-3.87	1.04	1.3	-0.102	-0.0161	0.259	0.581	1.54	3.87
CN(C)CCCNC(=O)[C@@]1(c2ccc([N+](=O)[O-])cc2)CC(=O)N(CC23CC4CC(CC(C4)C2)C3)[C@@H]1c1ccc(CO)cc1	1.23	-3.26	0.364	1.43	0.398	0.249	0.806	2.24	2.35	1.83
O=C(CS)NCCCCCCNC(=O)[C@H]1C[C@H]2C(=O)N[C@@H](Cc3ccccc3)C(=O)N2[C@H]1c1cccc(OCCO)c1	1.37	-0.963	1.23	1.79	0.0164	0.0066	0.676	0.897	1.38	2.44
COC(=O)Cn1c(C(=O)N2CCCC2)cc2c1C[C@H]1CN(C(=O)c3ccccc3)[C@@](Cc3ccc(F)cc3)(C(=O)OC)[C@@H]21	-0.137	-1.32	-0.0715	1.15	0.153	-0.0405	-0.0738	-0.298	0.943	-0.155
CC(C)CNC(=O)[C@@]1(c2ccc([N+](=O)[O-])cc2)CC(=O)N(C2CCCCC2)[C@@H]1c1ccc(CO)cc1I	1.11	-2.3	-0.609	0.779	0.379	-0.0417	-0.16	-0.279	0.341	0.817
CCCCN1CC=CC23O[C@@H]4/C=C\CCC(C)OC(=O)C4[C@H]2C(=O)N(CCCCCCO)[C@@H]3C1=O (stereo not given in full)	0.111	-0.0691	-0.567	0.119	0.282	0.0321	-0.0709	-0.168	1.47	-0.637
O=c1cccc(-c2cccc(Cl)c2)o1	0.0546	0.268	0.128	-0.137	-0.137	-0.228	-0.338	-0.229	0.432	0.0698
CCCc1cccc(=O)o1	0.364	-0.672	0.427	0.0369	-0.116	0.0037	0.0723	0.0638	0.898	0.696
CCOC(=CC(=O)OC)CC(O)c1cccc(Cl)c1 (stereo not given)	1.11	-2.17	-0.796	-0.265	0.486	-0.0685	-0.156	-0.527	1.36	-0.259
[N-]=[N+]=NCc1ccccc1C[C@@]1(C(=O)NCCN2CCOCC2)N=C(c2ccc(OCCCO)cc2)O[C@@H]1c1ccccc1N=[N+]=[N-]	1.4	-3.07	-0.429	1.16	0.415	0.168	0.0141	0.78	0.948	1.89
NC(N)=NCc1cn(CCc2c[nH]c3ccccc23)nn1	0.712	-1.66	1.23	-0.732	-1	-0.114	0.0141	-0.158	0.615	0.755
COc1c(C)cc(-c2cc3c(c(Cc4ccccc4)n2)[Si](C(C)C)(C(C)C)OC3)cc1C	-0.0363	-0.637	0.265	0.0153	0.0467	-0.096	-0.123	-0.393	-0.0091	0.229
CO[C@H]1O[C@H](CO)[C@@H](OC(=O)Nc2ccccc2-c2ccccc2)[C@H](OC(=O)Nc2ccc3c(c2)OCO3)[C@@H]1OC(=O)Nc1ccc2c(c1)OCO2	1.49	-0.841	0.0086	1.24	-0.499	0.0244	0.232	1.21	0.541	1.01
CO[C@H]1O[C@H](CO)[C@@H](OC(=O)Nc2ccc(Oc3ccccc3)cc2)[C@H](OC(=O)Nc2ccccc2-c2ccccc2)[C@@H]1OC(=O)Nc1ccccc1-c1ccccc1	1.02	-3.19	0.242	2.17	0.409	-0.0667	0.256	1.74	1.27	1.52
C=CCOC(=O)[C@H]1[C@@H]2C(=O)O[C@@H](c3ccccc3)[C@@H](c3ccccc3)N2[C@@H](c2ccc(OCCOC(=O)[C@H]3C[C@H]4C(=O)N[C@@H](Cc5ccccc5)C(=O)N4[C@H]3c3cccc(OCCO)c3)cc2)[C@]12C(=O)Nc1ccc(I)cc12	1.38	-1.68	0.692	0.384	0.334	0.0004	-0.144	-0.175	1.25	1.35
C=CC[C@@]1(C(=O)N2CCCCC2)N=C(c2ccc(OCCCO)cc2)O[C@@H]1c1ccccc1	0.305	-1.91	0.106	0.506	-0.185	0.141	-0.0243	2.01	1.87	0.497
O=C(N1CCCCC1)[C@@]1(Cc2ccccc2)COC(c2ccc(OCCCO)cc2)=N1	0.242	-1.98	-0.462	2.02	1.23	0.113	0.253	0.293	0.996	1.83
COCCCNC(=O)[C@@]1(Sc2ccc(C)cc2)CC(=O)N(Cc2cc(C(F)(F)F)cc(C(F)(F)F)c2)[C@@H]1c1ccc(CO)cc1	1.07	-0.168	-0.223	0.0267	-0.683	-0.096	0.0136	-0.0069	0.156	2.13
COc1ccc(C(O)C2C=CC3C(=O)N(C)C(=O)C3N2N2CCCCC2)cc1 (stereo not given)	0.069	0.633	0.108	0.204	0.3	0.1	0.457	1.07	2.36	0.55
Cc1ccc(F)cc1S(=O)(=O)N[C@@H]1CCN(Cc2ccc(Oc3ccccc3)cc2)C1	-1.39	-3.67	0.74	-1.08	-0.466	-0.147	-0.195	-0.388	-0.104	0.471
COc1cc(OC)c(C(O)C2C=CC3C(=O)N(c4ccccc4)C(=O)C3N2Nc2ccc(C#N)cc2)cc1Br (stereo not given)	1.36	-0.519	0.0166	2.19	0.992	0.471	0.196	0.81	2.18	2.42
COC(=O)C1(Cc2ccccc2)C=C2C(=C(c3ccccc3)C(=O)C2C)CN1 (stereo not given)	-0.964	-1.53	-0.871	0.648	1.18	1.11	2.71	1.05	1.22	0.0329
COc1cc(CO)cc(I)c1O[C@H]1C=C(C(=O)NCCO)C[C@@H](NCc2ccccc2F)[C@@H]1O	0.509	-2.62	0.365	-0.154	-0.327	-0.264	-0.138	-0.103	1.4	0.109
O=C1O[C@@H](c2ccccc2)[C@@H](c2ccccc2)N2[C@@H](c3ccccc3OCCO)[C@]3(C(=O)Nc4ccc(C#CCCO)cc43)[C@@H](C(=O)N3CCN(c4ncccn4)CC3)[C@H]12	1.39	-1.71	-0.0407	1.15	0.27	-0.096	-0.16	-0.332	0.744	1.23
C=CC1c2cc(O)c(OC)cc2CCN1Cc1sc2ccccc2c1Cl (stereo not given)	1.38	-1.78	0.0792	0.248	0.237	-0.107	0.0796	-0.0132	0.47	1.47
